Screening data deposited in PubChem BioAssay by National Center for Advancing Translational Sciences (NCATS).
LmPK inh: LmPK (Leishmania mexicana) enzyme inhibition | Potency, µM (titrated, usually from 57.5 µM), for the others: at the highest dose activity change, negative = inhibition, actives largely listed as inhibitors | purified LmPK, Kinase-Glo ATP luminescence, 1 h | actives 0.37% (n = 290,000) | Q27686
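qHTS format; LmPK 0.1 nM; substrates PEP 0.5 mM and ADP 0.1 mM. One-hour room-temperature incubation, then coupled luciferase luminescence; 0.5 nM enzyme wells mark activation.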
AmpC inh detg: blocks E. coli AmpC beta-lactamase in detergent assay; actives 0.041% (n = 370,000); AID 485294; Potency, µM (titrated, usually from 114 µM), inactives show top-dose activity change, negative = inhibition, actives largely listed as inhibitors; P00811; AmpC hydrolysis of nitrocefin, absorbance 480 nm, 0.01% Triton;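 also: 0% = no-compound wells and -100% = no-enzyme wells; nearly all actives have a fitted effect of over 25% in size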
Target sequence (P00811 whole entry, looked up): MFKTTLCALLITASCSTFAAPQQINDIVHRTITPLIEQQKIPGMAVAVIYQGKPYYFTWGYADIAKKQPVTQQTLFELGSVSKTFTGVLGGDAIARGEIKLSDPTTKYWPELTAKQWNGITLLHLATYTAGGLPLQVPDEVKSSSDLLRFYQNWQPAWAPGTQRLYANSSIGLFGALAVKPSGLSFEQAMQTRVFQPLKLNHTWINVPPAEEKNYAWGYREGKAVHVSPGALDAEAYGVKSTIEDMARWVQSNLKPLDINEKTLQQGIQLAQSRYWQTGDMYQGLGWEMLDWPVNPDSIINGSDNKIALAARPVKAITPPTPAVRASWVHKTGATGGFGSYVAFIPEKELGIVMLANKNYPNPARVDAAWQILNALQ
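AmpC (5.3 nM in the dispensed reagent) in 20 mM phosphate pH 7.0 with 0.01% (detergent screen) or 0.0001% Triton X-100 was preincubated with compounds for 15 min at room temperature. Nitrocefin was then added from an 800 uM solution, and hydrolysis was followed at 480 nm.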
AmpC inh no detg: inhibitors of E. coli AmpC beta-lactamase without detergent. P00811. AID 485341. actives 0.52% (n = 330,000). AmpC nitrocefin hydrolysis, absorbance 480 nm, 0.0001% Triton. Potency, µM (highest dose often 57.1 µM), inactives show at the highest dose activity change, negative = inhibition, usual class: inhibitors;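 also: plate controls were no compound for no effect and no enzyme for full effect; nearly all actives have a fitted effect of over 20% in size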
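20 mM phosphate pH 7.0 + 0.01% (detergent screen) or 0.0001% Triton X-100; 5.3 nM AmpC reagent; cpd preinc 15 min RT; nitrocefin (800 uM stock) to start; A480 q20 s × 4 min; Activity was normalised to no-enzyme and no-compound control wells.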
Giardia FBPA inh-1: Giardia lamblia aldolase inhibition; A8B2U2; purified Giardia FBPA; Potency, µM (series often up to 59.6 µM), without a hit: at the highest dose activity, negative = inhibition, most hits filed as inhibitors; actives 0.71% (n = 290,000); AID 2451; also: nearly all actives have a fitted effect of over 55% in size
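40 nM FBPA preincubated 10 min at RT with compound (up to 57.5 uM final), then substrate plus GAPDH/TPI/NAD/arsenate coupling and diaphorase/resazurin added. Fluorescence read after 20 min at RT, 525/598 nm.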
AMA1-RON2 inh: disrupts binding of P. falciparum AMA1 to RON2; AID 720542; actives 0.2% (n = 360,000); AlphaScreen AMA1-biotinylated RON2 peptide binding; Potency, µM (highest dose often 58.2 µM), without a hit: top-dose activity change, negative = inhibition, hits mostly inhibitors;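 also: 0% = vehicle wells and -100% = peptide control; nearly all actives have a fitted effect of over 45% in size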
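AMA1 (3D7) with his tag at 25 nM final met compounds first, then biotinylated RON2 peptide at 25 nM; detection used donor plus acceptor beads, 10 µg/mL apiece, read by AlphaScreen after 30 min at room temperature.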
Giardia growth: blocks growth of Giardia lamblia trophozoites. shares compounds with Giardia FBPA inh-1. Giardia lamblia trophozoite growth inhibition. Potency, µM (top dose mostly 57.5 µM), for inactives: top-dose activity change, negative = inhibition, most hits filed as inhibitors. actives 5% (n = 1,500). AID 2785;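 also: trophozoites exposed to compound for 48 h at 37 °C; nearly all actives have a fitted effect of over 70% in size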
Mammal cell tox: counter-screen for Giardia aldolase inhibitors: mammalian cell toxicity; mammalian cell viability counter-screen, qHTS; actives 4% (n = 1,500); Potency, µM (top dose mostly 57.5 µM), without a hit: top-dose viability change, negative = toxicity, actives largely listed as inhibitors; shares compounds with Giardia FBPA inh-1;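 also: Chinese hamster ovary cells used as mammalian cytotoxicity surrogate; viability measured as cellular ATP by luminescence; compound exposure lasted 48 h before reading; nearly all actives have a fitted effect of over 60% in size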
Giardia FBPA inh-2: confirmation of Giardia fructose-bisphosphate aldolase inhibitors; shares compounds with Giardia FBPA inh-1; purified Giardia aldolase enzyme activity, qHTS; actives 5% (n = 1,500); Potency, µM (titrated, usually from 57.5 µM), inactives show at the top dose activity change, negative = inhibition, most hits filed as inhibitors; AID 2787; also: nearly all actives have a fitted effect of over 45% in size
Rabbit FBPA inh: blocks rabbit muscle aldolase in Giardia aldolase selectivity test; AID 2794; Potency, µM (doses to about 57.5 µM), for inactives: top-dose activity, negative = inhibition, usual class: inhibitors; actives 4% (n = 1,500); Rabbit muscle FBPA enzyme inhibition, selectivity counter-screen; shares compounds with Giardia FBPA inh-1; also: nearly all actives have a fitted effect of over 60% in size
Target sequence (P00883 whole entry, looked up): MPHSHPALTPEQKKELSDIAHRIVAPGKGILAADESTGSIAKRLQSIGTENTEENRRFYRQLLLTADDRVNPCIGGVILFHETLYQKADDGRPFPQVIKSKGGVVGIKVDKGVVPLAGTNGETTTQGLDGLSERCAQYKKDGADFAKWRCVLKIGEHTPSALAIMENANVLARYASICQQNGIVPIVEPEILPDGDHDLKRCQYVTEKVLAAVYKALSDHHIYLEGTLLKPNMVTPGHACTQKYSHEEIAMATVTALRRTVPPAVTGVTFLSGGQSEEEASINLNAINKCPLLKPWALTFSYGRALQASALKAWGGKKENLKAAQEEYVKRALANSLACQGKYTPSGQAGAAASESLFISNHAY
GAPDH coupling: GAPDH inhibition flagged for Giardia aldolase hits; Potency, µM (highest dose often 57.5 µM), without a hit: at the highest dose activity change, negative = inhibition, actives largely listed as inhibitors; shares compounds with Giardia FBPA inh-1; GAPDH coupling enzyme counterscreen, biochemical, qHTS; actives 6% (n = 1,500); also: nearly all actives have a fitted effect of over 55% in size
* = called active by the depositor; [ ] = another dose, or the depositor's remark. Hits are enriched below; roughly 1.3% of the tested compounds scored in any of these assays. Calls follow the shape of the dose curve; as a rule, active = well fitted curve in the direction sought with a large enough effect; inconclusive = small, poorly fitted or top-dose-only effect, or another doubt; inactive = no such curve, though single readings can be large; an effect the other way counts as inactive or inconclusive. Unless noted, % is scaled to controls: 0 for no effect and ±100 for the full control effect; potency is read from the fitted curve at half-maximal effect.

O=S(=O)(NCCc1csc2nc(-c3ccc(Cl)cc3)nn12)c1ccc2c(c1)OCCO2 was read as AmpC inh detg 5%.
Oc1[nH]c2ccccc2c1N=NC(=S)N1CCOCC1 was read as LmPK inh 22µM*, AmpC inh detg 2%, AmpC inh no detg -27%, Giardia FBPA inh-1 18µM*, AMA1-RON2 inh -48%, Giardia growth 2%[10.4 µM], Mammal cell tox 40µM*, Giardia FBPA inh-2 10%, Rabbit FBPA inh 0% and GAPDH coupling -8%.
Cc1ccc(NC(=O)COC(=O)c2ccc(-n3nc(C)cc3C)cc2)c(F)c1 was read as AmpC inh no detg -1% and AMA1-RON2 inh 10%.
Screening Cc1ccc(NC(=S)Nc2ccccn2)cc1C returned LmPK inh 1%, AmpC inh detg -3%, AmpC inh no detg -38%, Giardia FBPA inh-1 -9% and AMA1-RON2 inh 48%.
Screening O=C1C(Cl)=C(NCCCO)C(=O)c2ccccc21 returned LmPK inh -12%, AmpC inh detg inconclusive, AmpC inh no detg -15%, Giardia FBPA inh-1 inconclusive and AMA1-RON2 inh -9%.
COc1cc(C(=O)COC(=O)c2ccncc2)cc(OC)c1OC was read as AmpC inh no detg 50% and AMA1-RON2 inh 12%.
`CCOC(=O)c1c(NC(=O)CC)sc2c1CCN(Cc1ccccc1)C2` gave LmPK inh 3%, AmpC inh detg -4%, AmpC inh no detg 57%, Giardia FBPA inh-1 11µM*, AMA1-RON2 inh -9%, Giardia growth inconclusive, Mammal cell tox -17%, Giardia FBPA inh-2 5%, Rabbit FBPA inh 11% and GAPDH coupling -9%.
Screening O=C(O)c1ccc(Cl)c(S(=O)(=O)Nc2ccc3[nH]c(=O)[nH]c3c2)c1 returned LmPK inh 8%, AmpC inh detg -12%, AmpC inh no detg -16%, Giardia FBPA inh-1 inconclusive, AMA1-RON2 inh 0%, Giardia growth 21%[38.3 µM], Mammal cell tox -13%, Giardia FBPA inh-2 18µM*, Rabbit FBPA inh inconclusive and GAPDH coupling 16µM*.
CN(C)CCNC(=O)C1(C)Cc2c(-c3cccc(C(F)(F)F)c3)ccnc2O1 (configuration not stated) was read as AMA1-RON2 inh 34%.
N#Cc1c(N)sc(=S)c2c1CCN(Cc1ccccc1)C2 was read as LmPK inh 1%, AmpC inh detg 0%, AmpC inh no detg -23%, Giardia FBPA inh-1 1.3µM*, Giardia growth 15%[38.3 µM], Mammal cell tox -8%, Giardia FBPA inh-2 32µM*, Rabbit FBPA inh inconclusive and GAPDH coupling 32µM*.
For CC(/C=N/NC(=O)c1ccccn1)=C\c1ccco1 the results were LmPK inh 25µM*, AmpC inh detg 11%, AmpC inh no detg -9%, Giardia FBPA inh-1 20µM*, AMA1-RON2 inh 14%, Giardia growth inconclusive, Mammal cell tox 25µM*, Giardia FBPA inh-2 inconclusive, Rabbit FBPA inh -25% and GAPDH coupling inconclusive.
For C/C(CCC1CC(C)(C)OC1=O)=N\NC(N)=S (configuration not stated) the results were LmPK inh -5%, AmpC inh detg 2%, AmpC inh no detg -11%, Giardia FBPA inh-1 18µM*, AMA1-RON2 inh 36%, Giardia growth 43%, Mammal cell tox -12%, Giardia FBPA inh-2 7%, Rabbit FBPA inh 4% and GAPDH coupling 6%.
Screening O=C(c1ccc(Br)o1)N1CCCc2ccccc21 returned LmPK inh -11%, AmpC inh detg 1%, AmpC inh no detg -5%, Giardia FBPA inh-1 5% and AMA1-RON2 inh -2%.
CC(=O)Nc1ccc(S(=O)(=O)N2CCN(Cc3cccc([N+](=O)[O-])c3)CC2)cc1 was read as LmPK inh -1%, AmpC inh detg 0%, AmpC inh no detg -27%, Giardia FBPA inh-1 18µM*, AMA1-RON2 inh inconclusive, Giardia growth -1%, Mammal cell tox -4%, Giardia FBPA inh-2 6%, Rabbit FBPA inh 8% and GAPDH coupling 12%.
`NC(=S)NNc1cccc(Cl)c1` gave LmPK inh 4%, AmpC inh detg -2%, AmpC inh no detg -16%, Giardia FBPA inh-1 13µM*, AMA1-RON2 inh 56%, Giardia growth 48%, Mammal cell tox 8%, Giardia FBPA inh-2 -16%, Rabbit FBPA inh -5% and GAPDH coupling -7%.
Screening COC(=O)C1Cc2c([nH]c3ccccc23)CN1C(C)=O (configuration not stated) returned LmPK inh 6%, AmpC inh detg -2%, AmpC inh no detg -12%, Giardia FBPA inh-1 -6% and AMA1-RON2 inh 7%.
`COc1cc(/C=C2\SC(c3ccc(C)cc3)=NC2=O)ccc1O` gave LmPK inh 28µM*, AmpC inh detg -2%, AmpC inh no detg -29%, Giardia FBPA inh-1 18µM*, AMA1-RON2 inh 0%, Giardia growth 26%, Mammal cell tox -3%, Giardia FBPA inh-2 inconclusive, Rabbit FBPA inh -30% and GAPDH coupling -1%.
Screening COc1ccc(COCC(O)CN2CCCC(C(F)(F)F)C2)cc1 (configuration not stated) returned LmPK inh -7%, AmpC inh detg -6%, AmpC inh no detg 8%, Giardia FBPA inh-1 11µM*, Giardia growth -14%, Mammal cell tox 5%, Giardia FBPA inh-2 1%, Rabbit FBPA inh 4% and GAPDH coupling 14%.
Screening NC1=C(O)C(=O)C(c2ccccc2)O1 (configuration not stated) returned LmPK inh -8%, AmpC inh detg -8%, AmpC inh no detg -20%, Giardia FBPA inh-1 16µM*, AMA1-RON2 inh -4%, Giardia growth 6%[10.4 µM], Mammal cell tox 5%, Giardia FBPA inh-2 -24%, Rabbit FBPA inh -13% and GAPDH coupling -22%.
